# FBW7 act = human FBW7 E3 ligase activation, primary screen | AlphaScreen FBW7–phospho-cyclin E peptide binding, activator screen | hit rate 0.13% among 650,000 | normalized activity (activation), % at 26.1 µM; in the data active = normalized activity above about 1.9%;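 note: purified mutant Fbw7 with reduced substrate affinity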
# MITF inh = blocks human microphthalmia-associated transcription factor. AlphaScreen MITF homodimerization, bead proximity signal. AID 1259374. inhibition, % at 2.6 µM. hit rate 0.91% among 650,000. O75030; in the data active = inhibition above about 50%;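 note: 0% = vehicle wells with protein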
# TEAD-YAP block = TEAD-YAP interaction inhibition | HEK-TIYL cells, TEAD-Gal4/YAP UAS-luciferase luminescence | inhibition, % at 9.12 µM | hit rate 1.4% among 640,000; in the data active = inhibition above about 32%;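 note: 0% = median of test compound wells and 100% = reference inhibitor wells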
# GPR151 ag = activators of human GPR151; PathHunter beta-arrestin GPR151 cells, luminescence; AID 1508602; activation, % at 11.2 µM; hit rate 1% among 650,000; Q8TDV0; in the data active = activation above about 4.9%;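 note: 0% = median of compound wells and 100% = cells with positive control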
# Target sequence (Q8TDV0 whole entry, looked up): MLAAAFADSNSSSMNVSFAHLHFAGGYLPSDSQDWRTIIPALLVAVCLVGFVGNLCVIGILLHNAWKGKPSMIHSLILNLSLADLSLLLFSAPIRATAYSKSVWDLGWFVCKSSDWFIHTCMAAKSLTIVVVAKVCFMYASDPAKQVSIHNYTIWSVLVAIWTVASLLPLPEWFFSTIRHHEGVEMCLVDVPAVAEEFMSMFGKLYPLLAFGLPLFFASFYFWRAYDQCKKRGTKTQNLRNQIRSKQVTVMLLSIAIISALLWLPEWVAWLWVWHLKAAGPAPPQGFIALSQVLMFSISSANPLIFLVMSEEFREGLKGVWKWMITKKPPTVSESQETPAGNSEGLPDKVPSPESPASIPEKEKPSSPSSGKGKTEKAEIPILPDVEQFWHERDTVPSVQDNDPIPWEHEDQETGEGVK
# GPR151 confirm = human GPR151 activation, confirmation screen | shares compounds with GPR151 ag | GPR151 PathHunter beta-arrestin cells, luminescence, 90 min; % of EA-reagent control over plate median | AID 1508609 | activation, % at 11.2 µM | 6,700 tested, under 10 active;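 active = mean percent activation across replicates above the confirmation screen cutoff of 4.91%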
# GPR119 ag = counter-screen for GPR151 activators: effect on human GPR119; shares compounds with GPR151 ag; GPR119 PathHunter beta-arrestin cells, luminescence, 90 min; 0 = compound-well median, 100 = enzyme-acceptor control; activation, % at 11.2 µM; hit rate 0.3% among 6,700; AID 1508611;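 active = mean percent activation in the counterscreen above 29.09%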;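 note: counterscreen on off-target GPR119 to flag nonselective hits from the GPR151 activator screen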
# Starred values were filed as active, the others as inactive; . = no result given. Hits are enriched below; roughly 3.4% of the tested compounds scored in any of these assays.
SMILES,FBW7 act,MITF inh,TEAD-YAP block,GPR151 ag,GPR151 confirm,GPR119 ag
O=C1N[C@@H](Cc2cnc[nH]2)C(=O)N2CCN(C(=O)c3ccc(OC(F)(F)F)cc3)C[C@H]12,0,-1,2,-1,.,.
CCCCOc1ccc(C2C3=C(CC(C)(C)CC3=O)Nc3c2c(=O)n(C)c(=O)n3C)cc1 (configuration not stated),0,-3,3,1,.,.
CCN(C(=O)Cn1nc(C(=O)N2CCOCC2)cc1-c1cccs1)c1ccccc1C,0,-1,4,1,.,.
Cc1ccc[n+](CC(=O)Nc2ccccc2)c1,0,-5,10,0,.,.
O=c1[nH]c(=O)n(-c2ccccc2Cl)c(O)c1C=NCCCn1ccnc1,0,19,6,4.9*,0,-3
OCCOCCNc1ncnc2ccc(I)cc12,1,10,8,5.4*,0,-4
CCOC(=O)C1(CC2CCCCO2)CCN(C(=O)CSc2ncccn2)CC1 (configuration not stated),0,-3,4,4.9*,0,5
COCC(C)n1c(C)cc(C(=O)COC(=O)c2c(OC)cccc2OC)c1C (configuration not stated),0,10,22,-2,.,.
COc1ccc(-c2oc3ncn4nc(-c5cccc6ccccc56)nc4c3c2-c2ccc(OC)cc2)cc1,0,-1,4,5.3*,0,11
O=[N+]([O-])c1cccc(C2CC(c3ccc(Br)cc3)=NN2S(=O)(=O)c2ccccc2)c1 (configuration not stated),0,8,-4,5.4*,0,12
COCCCNc1nc2nonc2nc1N1CCN(C2CCCC2)CC1,0,-1,2,5.7*,1,11
O=C1NC(=S)S/C1=C\c1cc(O)ccc1Br,0,25,3,0,.,.
Cc1ccc(-c2nc3cccnc3s2)cc1NC(=O)C1CC1,0,18,-37,-1,.,.
COC(=O)c1c(C)oc2c1cc(NS(=O)(=O)c1ccccc1)c1ccccc12,0,0,4,2,.,.
Cn1c(Nc2nc3ncnc(NCCOc4ccccc4)c3[nH]2)nc2ccccc21,0,20,6,4.9*,-1,-10
O=[N+]([O-])c1ccccc1S(=O)(=O)c1ccccc1[N+](=O)[O-],1,16,10,5.5*,0,-1
Cc1cccc(C2=N/C(=C\c3ccc(I)o3)C(=O)O2)c1,0,-10,8,5.3*,0,-1
CCOC(=O)Cc1ccc(NC(=O)N2CCC(CN3CCCC3)CC2)cc1,1,13,11,0,.,.
CCCC(=O)n1nc(NCc2ccccc2)nc1NCc1ccccc1,0,11,-9,6.9*,0,-6
O=S(=O)(Nc1ccccc1CO)c1ccc(S(=O)(=O)N2CCCC2)cc1,0,11,6,-2,.,.
Cc1ncn(-c2ccc(Nc3nccc(-c4ccc(C#N)c(N5CCCC5)c4)n3)cc2)n1,0,20,30,-1,.,.
O=C(Nc1ccc(N2CCCC2)cc1)c1cc([N+](=O)[O-])ccc1N1CCOCC1,0,8,-10,2,.,.
O=C1NC(c2ccc(Cl)cc2Cl)Oc2ccccc21 (configuration not stated),0,12,3,8.9*,2,-1
N#Cc1ccc(S(=O)(=O)NCCc2ccncc2)cc1,0,2,1,5.2*,0,1
COc1ccc(-c2nc(N3CCCCCC3)c3ccccc3n2)cc1OC,0,-7,4,-1,.,.
SMILES,FBW7 act,MITF inh,TEAD-YAP block,GPR151 ag,GPR151 confirm,GPR119 ag
CCOC(=O)C1=CC2(SC=C(C(=O)OCC)S2)C2=C(S1)C(C)(C)N(C(C)=O)c1ccc(OC)cc12 (configuration not stated),0,13,1,0,.,.
O=[N+]([O-])c1cccc(S(=O)(=O)NC23CC4CC(CC(C4)C2)C3)c1,0,4,1,5.3*,1,14
O=C(Nc1ccc(F)c(Cl)c1)c1cc([N+](=O)[O-])nn1Cc1ccccc1,0,3,-12,-1,.,.
O=C(OCCNC1=C(n2nnc3ccccc32)C(=O)c2ccccc2C1=O)c1ccccc1,-1,7,-6,0,.,.
Oc1c(C(Nc2ccccn2)c2cccc(F)c2)ccc2cccnc12 (configuration not stated),0,0,21,0,.,.
O=C(NCCN1CCOCC1)c1ccc(S(=O)(=O)N2CCCC2)o1,0,-17,3,2,.,.
Cc1ccc(C(=O)NCc2cccnc2)c(NCc2cccnc2)n1,1,7,8,0,.,.
COc1cccc(-n2c(CCN3C(=O)c4ccccc4C3=O)nc3ccccc3c2=O)c1,0,4,-3,5.4*,0,9
O=C(Nc1nncs1)c1cccc(I)c1,0,-8,3,5.4*,1,5
